# Test results: publication PMC11062922 (Nature Chemical Biology, 2023)
# Like-named read-outs stand apart in the source and are kept apart here.
# How the values were obtained:
# Design in all cases: species or system human, MV4-11 + K-562 + COLO205 + SK-N-BE2 + OVCAR-8
# ADRBK1 = conditions: read-out: apparent Kd, n = 1
# CLK3 = conditions: read-out: apparent Kd; compound concentrations: 100 nM and 1000 nM (sheet 'Samples'), CATDS: 0.62903265036008305; n = 1
# CDK6 = conditions: read-out: apparent Kd, n = 1
# ERBB3 = conditions: read-out: apparent Kd; compound concentrations:100 nM and 1000 nM (sheet 'Samples'); n = 1
# RIOK2 = conditions: read-out: apparent Kd, n = 1
# AKT1 = conditions: read-out: apparent Kd, compound concentrations: 100 nM and 1000 nM (sheet 'Samples'), n = 1
# AKT2 = conditions: read-out: apparent Kd, compound concentrations: 100 nM and 1000 nM (sheet 'Samples'), n = 1
# FLT3 = conditions: read-out: apparent Kd; compound concentrations: 100 nM and 1000 nM (sheet 'Samples'), CATDS: 6.2638012545430999E-2; n = 1
# HSP90B1 = conditions: read-out: apparent Kd; compound concentrations: 100 nM and 1000 nM (sheet 'Samples'), CATDS: 7.7391071706101697E-2; n = 1
# IARS = conditions: read-out: apparent Kd; compound concentrations: 100 nM and 1000 nM (sheet 'Samples'), CATDS: 5.4756501565327097E-2; n = 1
# MAP2K1 = conditions: read-out: apparent Kd, compound concentrations: 100 nM and 1000 nM (sheet 'Samples'), n = 1
# MAP2K2 = conditions: read-out: apparent Kd, compound concentrations: 100 nM and 1000 nM (sheet 'Samples'), n = 1
# MAPK14 = conditions: read-out: apparent Kd; compound concentrations: 100 nM and 1000 nM (sheet 'Samples'), CATDS: 6.9601617206552405E-2; n = 1
# MAPKAPK2 = conditions: read-out: apparent Kd; compound concentrations: 100 nM and 1000 nM (sheet 'Samples'), CATDS: 5.3693102707434E-2; n = 1
# MDN1 = conditions: read-out: apparent Kd; compound concentrations: 100 nM and 1000 nM (sheet 'Samples'), CATDS: 0.23126444967608101; n = 1
# NNT = conditions: read-out: apparent Kd, compound concentrations: 100 nM and 1000 nM (sheet 'Samples'), n = 1
# NQO1 = conditions: read-out: apparent Kd, compound concentrations: 100 nM and 1000 nM (sheet 'Samples'), n = 1
# PYGL = conditions: read-out: apparent Kd; compound concentrations: 100 nM and 1000 nM (sheet 'Samples'), CATDS: 4.60061770009558E-2; n = 1
# VDAC3 = conditions: read-out: apparent Kd; compound concentrations: 100 nM and 1000 nM (sheet 'Samples'), CATDS: 5.6878291770418803E-2; n = 1
# ADCK3 = conditions: read-out: apparent Kd; compound concentrations: 100 nM and 1000 nM (sheet 'Samples'), CATDS: 0.21121986416857899; n = 1
# RIPK2 = conditions: read-out: apparent Kd; compound concentrations: 100 nM and 1000 nM (sheet 'Samples'), CATDS: 0.926895955727292; n = 1
# RIPK3 = conditions: read-out: apparent Kd; compound concentrations: 100 nM and 1000 nM (sheet 'Samples'), CATDS: 0.31380158399753799; n = 1
# [1] = compound concentrations:100 nM and 1000 nM (sheet 'Samples')
smiles,measurement,setting,value
O=C(Nc1ccc2c(c1)OCO2)NC1CCN(c2ccnc(NCc3ccc(F)cc3)n2)CC1 [GSK1379859A],potency estimated from few doses,"ADRBK1; compound concentrations: 100 nM and 1000 nM (sheet 'Samples'), CATDS: 1",2160 nM
COc1ccc2cc(-c3nc(-c4ccccc4C(C)C)[nH]c3-c3ccncc3)ccc2c1 [SB-660566],potency estimated from few doses,"ADRBK1; compound concentrations: 100 nM and 1000 nM (sheet 'Samples'), CATDS: 0.41489344635778702",2070 nM
same,potency estimated from few doses,CLK3,865 nM
CCc1cc(Nc2nccc(-c3c(-c4ccc(OC)c(C(=O)Nc5c(F)cccc5F)c4)nc4ccccn34)n2)c(OC)cc1N1CCC(N2CCN(S(C)(=O)=O)CC2)CC1 [GSK1904529],potency estimated from few doses,ADRBK1; [1],2030 nM
same,potency estimated from few doses,CDK6; [1],2370 nM
same,potency estimated from few doses,ERBB3,1360 nM
same,potency estimated from few doses,RIOK2; [1],2220 nM
Cc1ccc(NC(=O)Nc2cc(C(C)(C)C)nn2-c2ccccc2)cc1 [GSK1014915A],potency estimated from few doses,"ADRBK1; compound concentrations: 100 nM and 1000 nM (sheet 'Samples'), CATDS: 5.8321770731493798E-2",1290 nM
same,potency estimated from few doses,AKT1; CATDS: 4.8230371724731401E-2,2030 nM
same,potency estimated from few doses,AKT2; CATDS: 6.0440208262816403E-2,1190 nM
same,potency estimated from few doses,"CDK6; compound concentrations: 100 nM and 1000 nM (sheet 'Samples'), CATDS: 5.1522031717759098E-2",1710 nM
same,potency estimated from few doses,FLT3,1110 nM
same,potency estimated from few doses,HSP90B1,749 nM
same,potency estimated from few doses,IARS,1480 nM
same,potency estimated from few doses,MAP2K1; CATDS: 5.5357684673120397E-2,1440 nM
same,potency estimated from few doses,MAP2K2; CATDS: 6.2527819701534898E-2,1110 nM
same,potency estimated from few doses,MAPK14,906 nM
same,potency estimated from few doses,MAPKAPK2,1550 nM
same,potency estimated from few doses,MDN1,156 nM
same,potency estimated from few doses,NNT; CATDS: 4.6645770981233098E-2,2220 nM
same,potency estimated from few doses,NQO1; CATDS: 6.3403997272240303E-2,1080 nM
same,potency estimated from few doses,PYGL,2310 nM
same,potency estimated from few doses,"RIOK2; compound concentrations: 100 nM and 1000 nM (sheet 'Samples'), CATDS: 4.9711958169324999E-2",1870 nM
same,potency estimated from few doses,VDAC3,1360 nM
CC(C)S(=O)(=O)c1ccc2nccc(Nc3ccc4scnc4c3)c2c1 [GSK872],potency estimated from few doses,ADCK3,483 nM
same,potency estimated from few doses,RIPK2,2.51 nM
same,potency estimated from few doses,RIPK3,70.7 nM
Cn1cc(C2=C(c3ccc4ccccc4c3)C(=O)NC2=O)c2ccccc21 [RO0317254-000],potency estimated from few doses,"ADRBK1; compound concentrations: 100 nM and 1000 nM (sheet 'Samples'), CATDS: 0.11613570195442",2340 nM
same,potency estimated from few doses,AKT1; CATDS: 0.12373221048930499,2050 nM
same,potency estimated from few doses,AKT2; CATDS: 0.121499008172246,2130 nM
same,potency estimated from few doses,"CDK6; compound concentrations: 100 nM and 1000 nM (sheet 'Samples'), CATDS: 0.120580307710246",2160 nM
same,potency estimated from few doses,MAP2K1; CATDS: 0.131345384217323,1820 nM
same,potency estimated from few doses,MAP2K2; CATDS: 0.121431246351448,2130 nM
same,potency estimated from few doses,NNT; CATDS: 0.14240170913061401,1570 nM
same,potency estimated from few doses,NQO1; CATDS: 0.12637990091667001,1960 nM
